# Reference: PubChem BioAssay (NCATS)
# Several values for one entry are separate records, joined by “and”; a condition that tells them apart may be missing. Equal entries are not always repeated. Records with an inconclusive call do not appear. A call without a number means that no potency is given here. Activity calls are given as the source filed them. Unless noted, calls follow the shape of the dose curve; as a rule, active = well fitted curve in the direction sought with a large enough effect; inconclusive = small, poorly fitted or top-dose-only effect, or another doubt; inactive = no such curve, though single readings can be large; an effect the other way counts as inactive or inconclusive.
# Legend:
# [1] = Cell Viability - SK-N-SH (AID 435; calls by dose curve;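 also: potency is read from the fitted curve at half-maximal effect; compound exposure lasted 40 h at 37 °C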); conditions: SK-N-SH neuroblastoma cell viability qHTS
# Outline: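 Luminescent ATP signal served as the viability read-out after 40 hours of compound treatment of human neuroblastoma SK-N-SH cells. Concentration-response data, scaled between DMSO and 100 uM tamoxifen, gave AC50 values by standard Hill modeling.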
# [2] = Cell Viability - N2a (AID 540); conditions: N2a mouse neuroblastoma cell viability; activity change, negative = cytotoxicity: at 92.2 µM (top of the series);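 also: cells exposed to compound for 40 h at 37 °C; nearly all actives have a fitted effect of over 45% in size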
# Outline: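 First, 1500 N2a cells per well incubate 5 hr at 37 °C; next, compounds are added and incubated 40 hr at 37 °C; finally CellTiter-Glo is added and luminescence read after 20 min, with AC50 derived by Hill modeling.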
# [3] = Cell Viability - H-4-II-E (AID 543); conditions: H-4-II-E rat hepatoma viability; series mostly up to 92.2 µM; also: nearly all actives have a fitted effect of over 35% in size
# Outline: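 Here, cytotoxicity is measured in the rat hepatoma line H-4-II-E as loss of intracellular ATP after 40 hr compound treatment, detected by luciferase luminescence.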
# [4] = Cell Viability - Renal Proximal Tubule (AID 545); conditions: renal proximal tubule cells viability, primary cells of rat origin; activity change, negative = cytotoxicity: at 91.7 µM (top of the series); also: nearly all actives have a fitted effect of over 40% in size
# Outline: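 Luminescent ATP signal (CellTiter-Glo) served as the viability read-out after 40 hr compound exposure of freshly isolated rat proximal tubule cells at 37 °C. Concentration-dependent ATP loss was fitted with the Hill equation to give AC50.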
# [5] = Cell Viability - LYMP2-001 (AID 921); conditions: LYMP2-001 lymphoblastoid cell viability; series mostly up to 92.2 µM;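 also: cells exposed to compound for 24 h at 37 °C; nearly all actives have a fitted effect of over 70% in size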
# Outline: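 Steps: seed 2500 lymphoblastoid cells/well; 5 hr, 37 C; add compound; 24 hr, 37 C; CellTiter-Glo reagent, 30 min room temperature; read luminescence. Concentration-response modeled by Hill equation for AC50.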
# [6] = MultiTox-Fluor Cytotoxicity Assay - LYMP1-001 - Live Cells (AID 947); conditions: LYMP1-001 lymphoblastoid cells, live-cell protease fluorescence viability; series mostly up to 92.2 µM
# [7] = MultiTox-Fluor Cytotoxicity Assay - LYMP1-002 - Dead Cells (AID 960); conditions: LYMP1-002 lymphoblastoid cells, dead-cell protease fluorescence; series mostly up to 46.1 µM;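 also: cells exposed to compound for 16 h at 37 °C; nearly all actives have a fitted effect of over 60% in size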
# Outline: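 Acute cytotoxicity in a human lymphoblastoid line is scored as rising dead-cell protease signal after 16 hr exposure at 37 C, measured fluorometrically (485/520).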
# [8] = Cell Viability - LYMP2-005 (AID 967); conditions: LYMP2-005 lymphoblastoid cell viability; series mostly up to 92.2 µM;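 also: cells exposed to compound for 24 h at 37 °C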
# Outline: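 Acute cytotoxicity is scored as a concentration-dependent drop in intracellular ATP in human lymphoblastoid LYMP2-005 cells after 24 h compound treatment. ATP is quantified by luciferase luminescence, and AC50 is derived by Hill-equation modelling.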
# [9] = Cell Viability - LYMP2-009 (AID 968); conditions: LYMP2-009 lymphoblastoid cell viability; series mostly up to 92.2 µM;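 also: cells exposed to compound for 24 h at 37 °C; nearly all actives have a fitted effect of over 55% in size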
# [10] = Cell Viability - LYMP2-015 (AID 971); conditions: LYMP2-015 lymphoblastoid cell viability; series mostly up to 92.2 µM; also: nearly all actives have a fitted effect of over 55% in size
# Outline: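 Acute toxicity was scored as a concentration-dependent drop in intracellular ATP in lymphoblastoid cells after 24 hr compound exposure in complete medium. Detection used CellTiter-Glo luciferase luminescence.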
# [11] = Cell Viability - LYMP2-017 (AID 972); conditions: LYMP2-017 lymphoblastoid cell viability; series mostly up to 92.2 µM;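 also: cells exposed to compound for 24 hours at 37 °C; nearly all actives have a fitted effect of over 55% in size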
# Outline: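 Steps: plate 2500 lymphoblastoid cells per well; incubate 5 hr at 37 C; add compound across a concentration series and incubate 24 hr at 37 C; add CellTiter-Glo and read luminescence after 30 min at room temperature; fit Hill curves for AC50.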
# [12] = Cell Viability - LYMP2-006 (AID 978); conditions: LYMP2-006 lymphoblastoid cell viability, qHTS; series mostly up to 92.2 µM;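 also: cells exposed to compound for 24 hours; nearly all actives have a fitted effect of over 60% in size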
# Outline: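 Cells are seeded at 2500 per well and rested 5 hr at 37 C. Compounds are added across a concentration series for 24 hr at 37 C, after which ATP is quantified by luciferase luminescence.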
# [13] = Cell Viability - LYMP2-010 (AID 981); conditions: LYMP2-010 lymphoblastoid cell viability, qHTS; series mostly up to 92.2 µM;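 also: cells exposed to compound for 24 hours at 37 °C; nearly all actives have a fitted effect of over 55% in size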
# Outline: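 Acute toxicity is scored as a concentration-dependent loss of cellular ATP in human lymphoblastoid cells after 24 hr compound exposure in complete medium. Tetraoctylammonium bromide is the positive control.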
# [14] = qHTS assay for small molecule agonists of retinoid X receptor alpha signaling (AID 588544); conditions: HEK293T RXRa-UAS-bla, beta-lactamase reporter, 18 h; 530 nm emission
# [15] = target: Thyroid hormone receptor beta (Homo sapiens) (UniProt P10828); assay: qHTS assay for small molecule agonists of thyroid hormone receptor beta signaling (AID 588545; calls by dose curve); conditions: TR-UAS-bla GripTite HEK 293, beta-lactamase ratio, agonist mode, 18 h; series mostly up to 76.7 µM
# Thyroid hormone receptor beta (Homo sapiens), sequence (P10828 whole entry, looked up): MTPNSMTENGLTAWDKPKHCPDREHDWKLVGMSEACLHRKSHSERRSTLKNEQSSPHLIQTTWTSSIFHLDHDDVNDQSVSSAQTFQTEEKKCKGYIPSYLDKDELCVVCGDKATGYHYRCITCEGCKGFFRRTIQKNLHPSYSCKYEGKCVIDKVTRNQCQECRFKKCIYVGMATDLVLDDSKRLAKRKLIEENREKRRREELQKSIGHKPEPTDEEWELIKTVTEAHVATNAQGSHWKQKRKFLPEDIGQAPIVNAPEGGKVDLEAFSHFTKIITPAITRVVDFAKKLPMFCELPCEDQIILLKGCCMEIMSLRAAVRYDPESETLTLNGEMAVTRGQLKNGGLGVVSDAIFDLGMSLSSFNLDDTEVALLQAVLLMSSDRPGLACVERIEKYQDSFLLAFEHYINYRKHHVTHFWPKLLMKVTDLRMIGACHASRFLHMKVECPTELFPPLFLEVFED
# Outline: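 Efficacy and EC50 values derive from Hill fits of qHTS titration data, normalized to 10 nM T3 and DMSO-only wells. HEK 293 reporter cells were stimulated for 18 hrs at 37 C, with beta-lactamase activity measured by CCF4 fluorescence.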
# [16] = target: Thyroid hormone receptor beta (Homo sapiens) (UniProt P10828); assay: qHTS assay for small molecule antagonists of thyroid hormone receptor beta signaling (AID 588547; active = well fitted inhibition curve with a large enough effect in the signal ratio, with a control signal flat, not every such curve was filed as active; the % refers to the signal ratio;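 also: cells stimulated with 0.4 nM T3 agonist during compound exposure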); conditions: TR-UAS-bla HEK293, beta-lactamase ratio, antagonist mode, 18 h
# Outline: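 TR-UAS-bla GripTite HEK293 cells in 2% charcoal/dextran FBS medium; compounds 0.59 nM to 92 uM with T3 at 0.4nM final, 18 h at 37 C. Beta-lactamase read by CCF4 fluorescence (460/530 nm); Hill fits gave IC50 and efficacy.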
# [17] = qHTS assay for small molecule disruptors of the mitochondrial membrane potential - 1 hr assay (AID 651754; calls by dose curve; also: nearly all actives have a fitted effect of over 35% in size); conditions: series mostly up to 92.2 µM
# Outline: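 Steps: seed HepG2 cells and let attach overnight; pin-transfer compound or vehicle; incubate 1 hr at 37C; add Mito-MPS dye for 30 min; read two-channel fluorescence for monomer and aggregate forms.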
# [18] = qHTS assay for small molecule disruptors of the mitochondrial membrane potential - 5 hr assay (AID 651755; calls by dose curve; also: nearly all actives have a fitted effect of over 40% in size); conditions: JC-1-type ratio dye; series mostly up to 92.2 µM
# Outline: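 HepG2 cells (2,000/well), attached overnight, exposed to compound 5 hr at 37C, then Mito-MPS dye 30 min. Fluorescence read for monomers (490/535 nm) and aggregates (540/590 nm).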
# [19] = qHTS assay for small molecule agonists of the antioxidant response element (ARE) signaling pathway measured by Nrf2-dependant transcriptional activity (AID 720636; active = well fitted curve in the direction sought with a large enough effect in the repeat runs; an effect the other way counts as inactive or inconclusive;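 also: HepG2 cells with an ARE-driven luciferase reporter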); conditions: ARE-luc HepG2, Nrf2 luciferase reporter, 16 h; series mostly up to 92.4 µM
# Outline: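 Cells: ARE-luc HepG2 with Nrf2-responsive luciferase. Medium contained 1% dialyzed FBS. Compound exposure lasted 16 hr at 37 C and 5% CO2, followed by ONE-Glo luciferase detection.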
# [20] = target: Nuclear receptor subfamily 1 group I member 2 (Rattus norvegicus) (UniProt Q9R1A7); assay: qHTS assay for small molecule activators of the rat pregnane X receptor (rPXR) signaling pathway (AID 651751; call rule not given here); conditions: rPXR reporter cells, luciferase (One-Glo), 24 h
# Nuclear receptor subfamily 1 group I member 2 (Rattus norvegicus), sequence (Q9R1A7 whole entry, looked up): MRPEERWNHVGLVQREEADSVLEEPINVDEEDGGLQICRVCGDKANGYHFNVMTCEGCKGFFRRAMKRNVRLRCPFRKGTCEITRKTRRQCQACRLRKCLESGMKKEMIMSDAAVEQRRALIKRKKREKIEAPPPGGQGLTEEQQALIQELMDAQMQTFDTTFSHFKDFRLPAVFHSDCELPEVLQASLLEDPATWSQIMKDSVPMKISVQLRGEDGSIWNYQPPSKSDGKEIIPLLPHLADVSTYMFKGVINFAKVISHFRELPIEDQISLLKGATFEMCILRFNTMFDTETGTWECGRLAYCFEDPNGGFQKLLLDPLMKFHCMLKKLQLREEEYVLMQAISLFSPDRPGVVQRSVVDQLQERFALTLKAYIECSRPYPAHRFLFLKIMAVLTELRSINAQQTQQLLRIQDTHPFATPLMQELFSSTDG
SMILES,Potency [1],"activity change, negative = cytotoxicity [2]",Potency [3],Potency [4],Potency [5],Potency [6],Potency [7],Potency [8],Potency [9],Potency [10],Potency [11],Potency [12],Potency [13],max response [14],Potency [15],activity change % (negative = inhibition) [16],Potency [17],Potency [18],Potency [19],max response [20]
C=Cc1cccc(C)c1,> 92 µM (inactive),-2.59% (inactive),inactive,inactive,inactive,inactive,inactive,inactive,inactive,inactive,inactive,inactive,inactive,-15.6%,inactive,-8.39% (inactive),inactive,inactive,inactive,3.54% (inactive)
Cc1ccc(N)cc1[N+](=O)[O-],> 92 µM (inactive),-8.48% (inactive),inactive,inactive,inactive,inactive,–,inactive,inactive,inactive,inactive,inactive,inactive,4.03%,inactive,-24.5% (inactive),inactive,inactive,inactive,-0.278% (inactive)
CCCCCCCCOc1ccc(C(=O)O)cc1,> 92 µM (inactive),-7.43% (inactive),inactive,inactive,inactive,inactive,inactive,inactive,inactive,inactive,inactive,inactive,inactive,-15.5%,inactive,10% (inactive),inactive,inactive,inactive,13.3% (inactive)
OCC(CO)(CBr)CBr,> 92 µM (inactive),-2.21% (inactive),inactive,inactive,inactive,inactive,inactive,inactive,inactive,inactive,inactive,inactive,inactive,0.243% and -1.22%,inactive,-10.9% (inactive) and 7.42% (inactive),inactive,inactive,inactive,4.89% (inactive) and 3.86% (inactive)
CCCCC(CC)COC(=O)COc1ccc(Cl)cc1Cl (stereo unspecified),> 92 µM (inactive),1.51% (inactive),inactive,inactive,inactive,inactive,inactive,–,inactive,inactive,inactive,inactive,inactive,5.67% and -6.26%,inactive,-2.67% (inactive) and 4.45% (inactive),inactive,inactive,inactive,-0.582% (inactive) and 1.82% (inactive)
CCCCCCc1ccc(-c2ccc(C#N)cc2)cc1,> 92 µM (inactive),-10.7% (inactive),inactive,inactive,–,inactive,inactive,inactive,inactive,inactive,inactive,inactive,inactive,-25.6%,inactive,6.73% (inactive),inactive,inactive,inactive,-10.6% (inactive)
CCCCNCC,> 92 µM (inactive),-1.46% (inactive),inactive,inactive,inactive,inactive,inactive,inactive,inactive,inactive,inactive,inactive,inactive,-3.36%,–,–,inactive,inactive,inactive,1.14% (inactive)
c1ccc(CSCc2ccccc2)cc1,> 92 µM (inactive),-17.4% (inactive),inactive,inactive,inactive,inactive,inactive,inactive,inactive,inactive,inactive,inactive,inactive,-16.6%,inactive,-5.66% (inactive),inactive,inactive,inactive,-1.32% (inactive)
COc1cc(-c2ccc(N=C=O)c(OC)c2)ccc1N=C=O,> 92 µM (inactive),4.66% (inactive),inactive,inactive,inactive,inactive,inactive,inactive,inactive,inactive,inactive,inactive,inactive,-18.6%,inactive,-7.61% (inactive),–,inactive,inactive,–
c1ccc2c(c1)ccc1ccccc12,> 92 µM (inactive),-13.8% (inactive),inactive,inactive,inactive,inactive,inactive,–,inactive,inactive,inactive,inactive,inactive,-6.28%,inactive,0.286% (inactive),inactive,inactive,inactive,-1.82% (inactive) and 1.55% (inactive)
CCCCC(CC)COCCCN (stereo unspecified),> 92 µM (inactive),–,inactive,inactive,inactive,inactive,inactive,inactive,inactive,inactive,inactive,inactive,inactive,1.27%,inactive,3.53% (inactive),–,–,inactive,1.77% (inactive)
OC1CCCCC1,> 92 µM (inactive),-3.26% (inactive),inactive,inactive,inactive,inactive,inactive,inactive,inactive,inactive,inactive,inactive,inactive,-4.1%,inactive,4.86% (inactive),–,–,inactive,1.53% (inactive)
Cc1ccc(C(=O)O)cc1[N+](=O)[O-],> 92 µM (inactive),4.91% (inactive),inactive,inactive,inactive,inactive,inactive,inactive,inactive,inactive,inactive,inactive,inactive,0.231%,–,2.7% (inactive),inactive,inactive,inactive,1.55% (inactive)
